# Source: PubChem BioAssay AID485284 (NMMLSC, 2010)
# Results with a measured potency or affinity are listed apart.
# Assay: loss of vesicle association with mouse CD8+ T cells – mouse 2C CD8+ T cells, flow cytometry, dose response (AID 485284);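 further: drosophila derived vesicles carrying Ld MHC with QL9 peptide plus B7-1 and ICAM-1; vesicle binding seen as anti-B7-1 PE fluorescence on CD8 gated cells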
# Details: 2C mouse CD8+ T cell-exosome binding; at 45 µM (top of the series)
row,Compound,"binding remaining, % of control"
1,CN(CC(=O)Nc1cc(S(=O)(=O)N2CCCC2)ccc1Cl)Cc1ccc2c(c1)OCO2,63%
2,c1ccc(COc2ccc(OCCN3CCCCC3)cc2)cc1,112%
3,CCOc1ccc(S(=O)(=O)N2CCC(C(=O)Nc3cc(S(C)(=O)=O)ccc3Cl)CC2)cc1,106%
4,CCN1CCN(c2ccc(S(=O)(=O)N3CCOCC3)cc2NC(=O)/C=C/c2ccc(C)cc2)CC1,98.1%
5,COc1ccccc1N1CCN(C(=O)C2CCCN(S(=O)(=O)c3ccc(C)cc3)C2)CC1 (stereo not drawn),132%
6,COc1ccc([C@H]2CC(=O)C=C(c3c(C)cc(C)cc3C)C2)cc1,56.3%
7,Cc1ccc(C(C)n2cc(C(=O)NCCN3CCN(C)CC3)nn2)cc1 (stereo not drawn),144%
8,Cc1c(C)c2c(OCC(=O)NCC(O)c3ccccc3)cc3c(c2oc1=O)CCC(C)(C)O3 (stereo not drawn),72.4%
9,COc1ccc(NC(=O)CSCC(=O)Nc2cccc(S(=O)(=O)N3CCCCCC3)c2)cc1,44.4%
10,COC(=O)CN1C(=S)N(C)C(=O)C1CC(=O)Nc1ccccc1 (stereo not drawn),123%
11,Cc1cc(F)ccc1S(=O)(=O)N1CCCOC1CNC(=O)C(=O)NC1CCCC1 (stereo not drawn),67.8%
12,O=C(CN1C(=O)NC2(CCCCCC2)C1=O)N1CCN(c2ccc(F)cc2)CC1,110%
13,Cc1nc2sc(C(c3ccccc3)N3CCN(c4ccccc4F)CC3)c(O)n2n1 (stereo not drawn),163%
14,Cc1ccc(S(=O)(=O)c2c(N)n(NC(=O)c3ccccc3C)c3nc4ccccc4nc23)cc1,100%
15,O=C(NC(=S)Nc1nc(-c2ccccc2)cs1)c1cccs1,173%
16,COc1ccc(CNC(=O)c2cccnc2SC)cc1OC,132%
17,CCCCCCCCn1c2c(c(=N)c3c1CCC3)CCCC2,36.6%

row,Compound,"binding remaining, % of control"
1,CCCNC(=O)c1nc2ncc(Br)cn2n1,153%
2,Cc1cccc(NC(=O)CN2C(=O)N/C(=C\c3ccc(N4CCOCC4)cc3)C2=O)c1,142%
3,O=C(OCC(=O)N1CCN(C(=O)c2ccco2)CC1)c1ccccc1Cc1ccccc1,73%
4,CSCCC(NC(=O)c1ccc(=O)n(C)n1)c1nc2ccccc2[nH]1 (stereo not drawn),149%
5,Cc1ccc(NC(=O)COC(=O)CCc2c[nH]c3ccccc23)c(C)c1,138%
6,CC(Sc1nc2ccccc2[nH]1)C(=O)NC1CCCCC1C (stereo not drawn),87.9%
7,CCOC(=O)C1CCCN(c2cc(=O)n(-c3ccccc3Cl)c(=O)[nH]2)C1 (stereo not drawn),87.9%
8,Cc1ccc(C)c(-n2c3nc(=O)[nH]c(=O)c-3cc3cc([N+](=O)[O-])ccc32)c1,133%
9,CC(C)(C)OC(=O)NCc1ccc(CNC(=O)c2nc[nH]c2C(=O)NCc2ccccc2)cc1,109%
10,CC(C)[C@H]1C(=O)Nc2ccccc2N1C(=O)N[C@@H](Cc1ccccc1)C(=O)N[C@@H](Cc1ccccc1)C(=O)O,168%
11,N#Cc1cccc(NC(=O)CN2C(=O)NC3(CCCCCC3)C2=O)c1,176%
12,CC1=C/C(=C(\c2ccc(O)c(C)c2)c2ccccc2S(=O)(=O)O)C=CC1=O,138%
13,COc1ccc([N+](=O)[O-])cc1NC(=O)c1ccc(N(Cc2ccccc2C)S(C)(=O)=O)cc1,99.1%
14,CSc1cccc(NC(=O)CCCn2c(=O)c3cccn3c3cccnc32)c1,87.5%
15,CCCNC(=O)CN1CCN(S(=O)(=O)c2ccc(Br)s2)CC1,100%
16,O=C(NC(=S)NCc1ccco1)c1ccc(Br)cc1,136%
